# Rab9 prom act = activates the Rab9 promoter; Potency, µM (doses to about 9.22 µM), usual class: activators; AID 485297; Huh7 Rab9 promoter-luciferase reporter, luminescence, 24 h; 2.8% of 320,000 active; also: nearly all actives have a fitted effect of over 60% in size
#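 Cells were plated at 1500 per well in reduced-serum medium with 10% FBS and left 2 h. Compound in DMSO was then added for 24 h at 37 °C. Reporter signal was read by luminescence after 10 min with luciferase detection reagent.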
# uPA generation = blocks generation of uPA at the cell surface. 0.31% of 330,000 active. Potency, µM (highest dose often 38.3 µM), most hits filed as inhibitors. cell surface uPA generation assay, qHTS. AID 540303; active = well fitted inhibition curve with a large enough effect; inconclusive = small, poorly fitted or top-dose-only effect; inactive = no such curve, though single readings can be large or run the other way; tested in mouse RAW 264.7 cells; also: nearly all actives have a fitted effect of over 55% in size
# ELG1 genotoxic = inducers of genotoxicity in HEK293T ELG1-luciferase cells. Potency, µM (doses to about 46 µM), usual class: activators. HEK293T ELG1-luciferase reporter, luminescence, 16 h. 1.3% of 330,000 active. AID 504466; also: nearly all actives have a fitted effect of over 60% in size
#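 ELG1-luciferase HEK293T cells, 2,000/well; compound pinned in; 16 hr, 37 °C, 5% CO2; ONE-Glo, 30 min RT; luminescence on CCD imager.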
# SMN2 splice enh = increases expression of the SMN2 splice variant. 2.8% of 210,000 active. HEK293 SMN2-luciferase splicing reporter, luminescence, 30-36 h. Potency, µM (highest dose often 46.1 µM), most hits filed as activators; also: nearly all actives have a fitted effect of over 55% in size
#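 HEK293 cells carry an SMN2 […]–luciferase reporter in which exon 7 inclusion puts luciferase in frame. Cells were plated 10-12 h before compound addition, then incubated 30-36 h at 37C. ONE-Glo luminescence was read; sodium butyrate at 4.5 mM final served as control.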
# FLuc counter = firefly luciferase modulation, counter-screen for miR-21 project | P08659 | purified FLuc, Km substrates, luminescence inhibition | Potency, µM (top dose mostly 57.5 µM), hits mostly inhibitors | 6.9% of 360,000 active | AID 588342; also: nearly all actives have a fitted effect of over 55% in size
# Target sequence (P08659 whole entry, looked up): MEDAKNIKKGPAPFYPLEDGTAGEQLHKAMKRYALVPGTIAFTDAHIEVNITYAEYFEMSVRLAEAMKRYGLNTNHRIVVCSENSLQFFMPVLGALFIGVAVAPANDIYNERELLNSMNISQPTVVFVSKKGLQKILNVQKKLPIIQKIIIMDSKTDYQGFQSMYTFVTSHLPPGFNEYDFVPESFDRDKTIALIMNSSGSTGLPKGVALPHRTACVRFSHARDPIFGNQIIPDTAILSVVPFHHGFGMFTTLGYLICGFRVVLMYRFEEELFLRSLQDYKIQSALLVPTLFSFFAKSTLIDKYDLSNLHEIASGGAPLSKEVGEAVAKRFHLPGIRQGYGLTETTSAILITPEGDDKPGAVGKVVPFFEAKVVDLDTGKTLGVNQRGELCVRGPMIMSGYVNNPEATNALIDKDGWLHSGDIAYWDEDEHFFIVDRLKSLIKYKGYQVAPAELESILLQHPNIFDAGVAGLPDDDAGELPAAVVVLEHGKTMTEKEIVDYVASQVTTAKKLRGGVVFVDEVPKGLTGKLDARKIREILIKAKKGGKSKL
#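 Biochemical qHTS of compounds, final roughly 60 µM downward over six points, against 10 nM purified firefly luciferase using Km concentrations of substrates (10 uM D-luciferin, 10 uM ATP) in Tris acetate pH 7.5 buffer; luminescence output.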
# NPC1 promoter act = NPC1 promoter activation | 2.4% of 320,000 active | Huh7 NPC1 promoter luciferase reporter, 24 h | Potency, µM (top dose mostly 9.22 µM), usual class: activators; also: nearly all actives have a fitted effect of over 60% in size
#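 Cells: Huh7 expressing luciferase under the NPC1 promoter, 1500/well. Seeded 2 h, compound added, incubated 24 h at 37 °C. Luciferase reagent, 10 min ambient, then luminescence.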
# A number is an active result; n = inactive; u = inconclusive; x = not tested or not shown; [ ] = dose if it differs, or a comment. Rows were chosen to be rich in hits. Some 7.3% of all compounds tested hit in one or more screens of this group. Unless noted, calls follow the shape of the dose curve; as a rule, active = well fitted curve in the direction sought with a large enough effect; inconclusive = small, poorly fitted or top-dose-only effect, or another doubt; inactive = no such curve, though single readings can be large; an effect the other way counts as inactive or inconclusive.
SMILES,Rab9 prom act,uPA generation,ELG1 genotoxic,SMN2 splice enh,FLuc counter,NPC1 promoter act
Cc1cc(Nc2ccccc2)n(C(=O)c2ccccc2)n1,n,n,u,n,12µM,n
COc1ccc(Cl)cc1NC(=O)COC(=O)C1=NNC(=O)CC1,x,n,n,x,x,x
Cc1ccc(NC(=O)c2ccc3nsnc3c2)c(Cl)c1,0.316µM,u,u,x,1.51µM,0.501µM
Cc1ccccc1CSc1nnc2[nH]c(=O)cc(C)n12,x,x,x,x,n,x
O=C(Nc1ccc2c(c1)oc1ccccc12)N1CCOCC1,3.5µM,n,u,u,12µM,3.5µM
Cc1ccnc(Nc2nc3ccccc3o2)n1,0.4µM,u,1.2µM,2.5µM,3µM,u
Cc1ccc2nc3sc(C(=O)Nc4ccc(N5CCOCC5)cc4)c(N)c3cc2c1,n,x,n,n,n,n
CC1CCCCN1C(=O)COC(=O)c1n[nH]c2ccccc12 (centres undefined),u,n,18µM,n,15µM,n
CCn1c(SCC(=O)NCCCN2CCCC2=O)nnc1-c1cccc(C)c1,n,n,n,x,n,n
Cc1ccc(-c2nc3ccccn3c2NCc2ccc3c(c2)OCO3)cc1,u,n,n,u,12µM,u
Nc1nc(=O)c2[nH]cnc2n1O,x,x,x,n[9.22 µM],x,x
COc1ccc(C(=O)N/N=C\c2coc3ccccc3c2=O)cc1,n,n,n,x,4.8µM,n
CCOc1cc(C(=O)Nc2ccc(-c3nc4ccccc4s3)cc2Cl)cc(OCC)c1OCC,x,x,x,x,13µM,x
O=C(CCc1ccccc1)Nc1cc2c3c(c1)CC(=O)N3CCC2,n,n,n,x,n,n
N/C(=N\OC(=O)CCC1CCCC1)c1cccc([N+](=O)[O-])c1,n,n,n,x,9.5µM,n
Cc1cc(C)nc(NC(=S)NC(=O)c2ccccc2)n1,u,n,n,x,n,u
NC(=O)C1CCN(c2nc(-c3ccc([N+](=O)[O-])cc3)cs2)CC1,x,x,x,x,n,x
CN(C)/C=C1\N=C(c2cccnc2Oc2ccc(Cl)cc2)OC1=O,n,n,n,x,n,n
O=C(c1ccco1)N1CCN(C(=O)c2cn(-c3ccccc3)nc2-c2ccccc2)CC1,n,u,n,x,6µM,n
Cn1cc(-c2cc3n(n2)CCC(=O)N3CC(=O)NCc2ccccc2)c2ccccc21,x,x,x,x,n,x
Cc1sc(NC(=O)C2CCCCC2)c(C#N)c1-c1ccccc1,4µM,n,u,u,6.7µM,u
O=C(Nc1ccc2c(c1)OCCO2)c1ccccc1F,0.562µM,n,1.84µM,12.6µM,3.38µM,0.794µM
CC(=O)N(C)c1ccc(NC(=S)NC(=O)/C=C/c2ccco2)cc1,n,n,n[9.26 µM],x,u,n
CCOc1cnc(-c2ccccc2F)o1,n,n,n,n,17µM,n
CN(C)c1ccc(N=Nc2nc3ccccc3n2C)cc1,u,u,n,x,0.019µM,n
SMILES,Rab9 prom act,uPA generation,ELG1 genotoxic,SMN2 splice enh,FLuc counter,NPC1 promoter act
COc1ccc(-c2ccc(SCC(=O)NC3CCCCC3)nn2)cc1,2.2µM,n,u,x,1.7µM,u
CCOC(=O)c1ccc(N2CCN(c3ccc(F)cc3)CC2)c(NC(=O)Nc2ccc(CC)cc2)c1,x,x,x,x,n,x
CC(C)(C)C(=O)O/N=C(\N)c1ccc(-c2csnn2)cc1,4.5µM,n,u,x,7.6µM,2.8µM
Cc1ccc(S(=O)(=O)n2c(N)nc3ccccc32)cc1,n,n,n,x,n,n
Cc1ccccc1CN1CCN(CC(=O)NCc2ccccc2)CC1,n,n,n,x,n,n
NC(=S)N/N=C/c1ccccc1OC(=O)c1cc2ccccc2oc1=O,n,n,n,x,21µM,n
COc1ccc(C(=O)c2oc3ccccc3c2N)cc1,u,n,9.2µM,13µM,11µM,3.5µM
O=c1c2ccccc2nc(COc2ccccc2)n1/N=C/c1ccc(O)c(O)c1,n,u,n,x,27µM,n
O=C(O)CNC(=O)/C=C/c1ccc(Cl)cc1Cl,n,n,n,n,24µM,n
CC1CN(C(c2cccs2)c2sc3ncnn3c2O)CC(C)O1 (centres undefined),n,n,n,n,n,n
CS(=O)(=O)N1CCC2(CC1)CN(C(c1ccccc1)c1ccccc1)C2,x,x,x,n,x,x
COc1ccc(/C(N)=N/OC(=O)c2ccco2)cc1,0.355µM,n,0.461µM,6.31µM,0.953µM,0.501µM
Cc1cccc2c1-c1sc(C(=O)Nc3cccnc3)cc1CO2,n,n,n,x,n,u
Cc1ncc(CO)c(CNc2ccc(Oc3ccccc3)cc2)c1O,n,n,n,x,n,n
O=C(Nc1c(O)c2ccccc2oc1=O)c1cccc(F)c1,x,x,x,n,n,x
Cc1cc(-c2ccc(F)cc2)nc2cc(C(N)=O)nn12,n,n,n,n,n,n
O=C(Nc1ccc(C(=O)OCc2cc(=O)n3c4c(sc3n2)CCCC4)cc1)c1ccccc1,x,x,x,x,n,x
CCN(CC)C(=O)COC(=O)c1cc(-c2ccc(OC)cc2)nc2ccccc12,n,n,n,n,7.57µM,n
O=C(CSc1nnc(NC(=O)c2ccccc2F)s1)NCC1CCCO1 (centres undefined),u,6.31µM,u,x,12µM,u
O=C(NCC1CC1)c1ccc2c3n(nc2c1)-c1ccccc1CO3,u,1.4µM,u,x,0.48µM,0.35µM
CCOc1ccc(N(CC(=O)N2CCCC2)S(=O)(=O)c2ccc(Cl)cc2)cc1,n,n,n,x,n,n
COc1ccc(/C=C/C2=Nc3ccccc3NC(C)(C)C2)cc1OC,u,u,n,x,6µM,n
C=C(C)CN(CC)C(=O)CCc1nnc(CCCc2ccccc2)o1,3.16µM,n,u,x,12µM,3.55µM
CN(C)c1ccc(C(CNS(=O)(=O)c2ccc(F)cc2)N2CCCC2)cc1 (centres undefined),x,x,x,x,n,x
CCSc1nnc(-c2ccc(OC)cc2)o1,2.8µM,n,7.1µM,11µM,7.6µM,2.8µM
O=c1c(Cl)c(N/N=C/c2ccc(Cl)cc2)cnn1-c1ccccc1,0.32µM,n,n,n[1.84 µM],n,0.56µM
CN(C)c1ccc(/C=C2\SC(=O)N(CC(O)Cn3c4ccccc4c4ccccc43)C2=O)cc1 (centres undefined),n,n,n,n,n,n
NC(=O)c1cccc(C[C@H](C(=O)O)N2C(=O)c3ccc(C(=O)O)cc3C2=O)c1,n,x,x,x,n,n
O=C(OCC(=O)N1CCC(Cc2ccccc2)CC1)c1ccc[nH]c1=O,n,n,n,n,n,n
CC(C)COc1ccc(-c2nnc(-c3ccco3)o2)cc1,0.316µM,n,u,3.98µM,1.07µM,0.447µM
